# The source made the active and inactive calls. Rule for the calls: active = hit-call score of the fitted dose curve at least 0.9, where 1 is the maximum; inactive = score below 0.9.
# Columns and labels:
# [1] = ATG_CRE_CIS: Attagene CIS-FACTORIAL HepG2 Assay for human cAMP Responsive Element (CRE) binding protein 3 (AID 2282926); details: HepG2 CRE cis-reporter, Attagene multiplexed mRNA; actives raise or lower the signal
# In short: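 Endogenous CRE-binding activity in HepG2 is reported through a cis-regulated transfected reporter. Following a day of exposure, mRNA levels are determined by reverse transcription PCR and fluorescent fragment analysis; fits run in both directions versus DMSO.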
# [2] = molecular target: CCAAT/enhancer-binding protein beta (Homo sapiens) (UniProt P17676); test: ATG_C_EBP_CIS: Attagene CIS-FACTORIAL HepG2 Assay for human CCAAT/Enhancer Binding Protein (C/EBP) beta (AID 2282927); details: HepG2 Attagene cis-factorial transcription factor reporter; actives raise or lower the signal
# Chain of CCAAT/enhancer-binding protein beta (Homo sapiens) (P17676 whole entry, looked up): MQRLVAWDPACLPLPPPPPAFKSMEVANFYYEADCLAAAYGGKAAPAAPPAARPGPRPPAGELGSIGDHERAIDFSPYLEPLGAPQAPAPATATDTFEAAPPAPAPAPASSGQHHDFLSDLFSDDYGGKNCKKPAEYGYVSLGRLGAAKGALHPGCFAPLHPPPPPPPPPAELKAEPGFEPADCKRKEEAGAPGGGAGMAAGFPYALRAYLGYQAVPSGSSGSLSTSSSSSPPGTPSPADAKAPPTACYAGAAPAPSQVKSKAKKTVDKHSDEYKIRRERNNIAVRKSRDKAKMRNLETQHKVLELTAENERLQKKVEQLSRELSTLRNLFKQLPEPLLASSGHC
# In short: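 HepG2, transient MRTU transfection, 24 h treatment. RT-PCR plus CE fluorescence; DMSO negative control, bidirectional fit.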
# [3] = ATG_CMV_CIS: Attagene CIS-FACTORIAL HepG2 Assay for human CMV (Internal Marker) (AID 2282928); details: HepG2 CMV promoter reporter, transcription factor profiling; actives raise or lower the signal;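 note: endpoint acts as a background internal control marker rather than a target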
# In short: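 CMV internal-marker background readout in transiently transfected HepG2 cells bearing cis-regulated reporter units. Reporter mRNA is measured 24 h after dosing by RT-PCR and capillary electrophoresis, with bidirectional fitting against DMSO.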
# [4] = ATG_DR4_LXR_CIS: Attagene CIS-FACTORIAL HepG2 Assay for human Liver X Receptor (LXR), DR4 submotif (AID 2282929); details: HepG2 Attagene DR4 cis-reporter, mRNA transcription; actives raise or lower the signal
# In short: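 After transient transfection with multiplexed cis-promoter reporter units, HepG2 cells received test chemicals for 24 h. Reporter mRNA induction, detected by fluorescence after RT-PCR and capillary electrophoresis, was scored relative to DMSO.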
# [5] = molecular target: Aryl hydrocarbon receptor (Homo sapiens) (UniProt P35869); test: ATG_Ahr_CIS: Attagene CIS-FACTORIAL HepG2 Assay for human Aryl Hydrocarbon Receptor (Ahr) (AID 2282930); details: HepG2 AhR cis-factorial reporter transcription; actives raise or lower the signal
# Chain of Aryl hydrocarbon receptor (Homo sapiens) (P35869 whole entry, looked up): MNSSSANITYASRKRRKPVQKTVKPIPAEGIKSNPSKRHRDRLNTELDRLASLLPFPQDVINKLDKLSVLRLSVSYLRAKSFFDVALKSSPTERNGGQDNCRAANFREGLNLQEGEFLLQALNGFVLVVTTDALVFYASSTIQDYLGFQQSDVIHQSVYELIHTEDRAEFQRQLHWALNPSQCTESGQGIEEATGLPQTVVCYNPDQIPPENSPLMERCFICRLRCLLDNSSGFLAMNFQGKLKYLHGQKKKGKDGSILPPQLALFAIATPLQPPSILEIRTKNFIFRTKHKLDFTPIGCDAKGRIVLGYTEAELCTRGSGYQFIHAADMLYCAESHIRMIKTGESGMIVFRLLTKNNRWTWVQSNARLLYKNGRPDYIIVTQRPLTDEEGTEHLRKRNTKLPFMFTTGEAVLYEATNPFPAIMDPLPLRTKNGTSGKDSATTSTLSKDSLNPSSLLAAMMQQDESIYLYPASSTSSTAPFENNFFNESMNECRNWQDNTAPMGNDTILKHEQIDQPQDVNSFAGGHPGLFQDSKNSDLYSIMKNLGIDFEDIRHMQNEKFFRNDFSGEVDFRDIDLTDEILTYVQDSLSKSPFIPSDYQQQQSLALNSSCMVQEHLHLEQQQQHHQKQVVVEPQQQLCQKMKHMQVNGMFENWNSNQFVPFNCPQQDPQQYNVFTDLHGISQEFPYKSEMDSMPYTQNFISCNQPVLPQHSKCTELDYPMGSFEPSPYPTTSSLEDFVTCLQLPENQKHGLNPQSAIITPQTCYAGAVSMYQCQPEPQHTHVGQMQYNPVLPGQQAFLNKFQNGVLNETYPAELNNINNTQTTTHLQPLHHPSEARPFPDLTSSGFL
# In short: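 Endogenous factor activity is tracked through cis-promoter reporter units transfected into HepG2 cells. Transcript levels at 24 h are read by fluorescent RT-PCR and capillary electrophoresis, with activity in either direction scored relative to DMSO.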
# [6] = ATG_AP_1_CIS: Attagene CIS-FACTORIAL HepG2 Assay for human Activator Protein 1 (AP-1) (AID 2282931); details: HepG2 Attagene cis-factorial AP-1 reporter mRNA; actives raise or lower the signal
# In short: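 After 24 h incubation with test chemical, RNA from transfected HepG2 cells was reverse-transcribed, amplified, fluorescently labelled and digested before capillary electrophoresis. Reporters were driven by cis-regulatory promoters; activity fitted bidirectionally versus DMSO.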
# [7] = ATG_AP_2_CIS: Attagene CIS-FACTORIAL HepG2 Assay for human Activator Protein 2 (AP-2) (AID 2282932); details: HepG2 AP-2 cis-reporter, Attagene transcription factor profiling; actives raise or lower the signal
# In short: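 HepG2 cells transiently transfected with cis-element reporter units and exposed for 24 h. Reporter mRNA measured by RT-PCR, FAM labelling, HpaI digestion and capillary electrophoresis. Changes in either direction fitted relative to DMSO.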
# [8] = ATG_BRE_CIS: Attagene CIS-FACTORIAL HepG2 Assay for human Bone Morphogenetic Protein (BMP) Response Element (BRE) (AID 2282933); details: HepG2 BMP response element reporter, Attagene transcription factor profiling; actives raise or lower the signal
# In short: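 Endogenous transcription factor activity at a BMP response element was monitored in transfected HepG2 cells 24 h after dosing. Fluorescent RT-PCR products were resolved by capillary electrophoresis, and activity was fitted in both directions versus DMSO.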
# [9] = molecular target: Retinoic acid receptor alpha (Homo sapiens) (UniProt P10276); test: ATG_DR5_RAR_CIS: Attagene CIS-FACTORIAL HepG2 Assay for human Retinoic Acid Receptor Alpha (RARE), DR5 submotif (AID 2282934); details: HepG2 Attagene cis-factorial RARE DR5 reporter, mRNA; actives raise or lower the signal;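 for AC50: reporter responds to endogenous RAR alpha beta and gamma in HepG2 not RARA alone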
# Chain of Retinoic acid receptor alpha (Homo sapiens) (P10276 whole entry, looked up): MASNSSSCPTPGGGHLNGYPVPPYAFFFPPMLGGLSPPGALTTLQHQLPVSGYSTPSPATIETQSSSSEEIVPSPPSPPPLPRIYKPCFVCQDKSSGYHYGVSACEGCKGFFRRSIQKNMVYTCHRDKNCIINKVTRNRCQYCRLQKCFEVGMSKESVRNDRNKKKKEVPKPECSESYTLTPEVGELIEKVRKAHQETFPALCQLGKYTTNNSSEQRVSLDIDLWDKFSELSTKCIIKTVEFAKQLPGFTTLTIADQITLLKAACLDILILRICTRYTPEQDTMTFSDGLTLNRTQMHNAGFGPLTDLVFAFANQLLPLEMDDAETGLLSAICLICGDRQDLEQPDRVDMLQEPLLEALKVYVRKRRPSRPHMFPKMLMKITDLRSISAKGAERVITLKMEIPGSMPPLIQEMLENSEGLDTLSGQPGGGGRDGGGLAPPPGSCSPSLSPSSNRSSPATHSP
# In short: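 After 24 h of chemical exposure, transiently transfected HepG2 cells were lysed for total RNA; the DR5-regulated reporter transcript was quantified via RT-PCR and capillary electrophoresis, with activity fitted bidirectionally against DMSO.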
# [10] = molecular target: Transcription factor E2F1 (Homo sapiens) (UniProt Q01094); test: ATG_E2F_CIS: Attagene CIS-FACTORIAL HepG2 Assay for human E2F Transcription Factor 1 (AID 2282935); details: HepG2 Attagene cis-reporter, E2F reporter RNA transcripts; actives raise or lower the signal
# Chain of Transcription factor E2F1 (Homo sapiens) (Q01094 whole entry, looked up): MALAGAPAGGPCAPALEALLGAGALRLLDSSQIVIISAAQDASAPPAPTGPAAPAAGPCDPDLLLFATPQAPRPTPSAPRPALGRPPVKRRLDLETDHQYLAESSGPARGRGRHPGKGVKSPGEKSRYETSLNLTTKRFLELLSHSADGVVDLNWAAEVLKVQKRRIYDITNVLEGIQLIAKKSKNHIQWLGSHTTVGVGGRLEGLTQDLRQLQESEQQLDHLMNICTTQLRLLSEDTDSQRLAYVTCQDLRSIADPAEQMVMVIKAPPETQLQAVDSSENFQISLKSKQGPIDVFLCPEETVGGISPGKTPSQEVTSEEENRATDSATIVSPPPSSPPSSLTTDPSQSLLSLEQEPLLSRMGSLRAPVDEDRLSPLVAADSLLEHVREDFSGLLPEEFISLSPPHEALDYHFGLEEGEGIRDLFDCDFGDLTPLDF
# In short: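 Endogenous E2F1 activity read through cis-promoter reporter units transfected into HepG2. After 24 h compound treatment, reporter mRNA measured by RT-PCR, HpaI digestion and capillary electrophoresis. Bidirectional fit versus DMSO.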
# [11] = ATG_E_Box_CIS: Attagene CIS-FACTORIAL HepG2 Assay for human Enhancer Box (E-box) (AID 2282936); details: HepG2 E-box cis-reporter transcription, actives raise or lower the signal
# In short: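 HepG2 cells transiently transfected with multiplexed cis-element reporter units, dosed 24 h; reporter mRNA quantified by RT-PCR, 6-FAM labelling, HpaI digestion and capillary electrophoresis. E-box (USF1) signal fitted bidirectionally vs DMSO.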
# [12] = ATG_M_61_CIS: Attagene CIS-FACTORIAL HepG2 Assay for M61 Transcription Factor (Internal Marker) (AID 2282937); details: HepG2 Attagene CIS-FACTORIAL M61 internal marker reporter; actives raise or lower the signal
# In short: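 Using transiently transfected HepG2 liver cells, reporter transcript levels were assessed 24 h post-dosing by RT-PCR and capillary electrophoresis. Changes in either direction were fitted relative to DMSO controls.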
# [13] = ATG_EGR_CIS: Attagene CIS-FACTORIAL HepG2 Assay for human Early Growth Response 1 (EGR1) (AID 2282938); details: HepG2 Attagene CIS-FACTORIAL EGR reporter mRNA; actives raise or lower the signal
# In short: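 Fluorescent capillary-electrophoresis signal of reporter cDNA fragments serves as read-out. HepG2 cells bear transiently transfected cis-promoter reporter units and are exposed 24 h; gain- or loss-of-signal is fitted against DMSO.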
# [14] = ATG_M_19_CIS: Attagene CIS-FACTORIAL HepG2 Assay for M19 Transcription Factor (Internal Marker) (AID 2282939); details: HepG2 Attagene CIS-FACTORIAL M19 internal marker reporter; actives raise or lower the signal
# In short: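 Background-control endpoint from a multiplexed HepG2 reporter panel. Cells carrying cis-regulated reporter constructs are treated 24 h, then reporter transcripts are amplified, fluorescently labelled and sized by capillary electrophoresis. DMSO defines baseline.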
# [15] = ATG_ERE_CIS: Attagene CIS-FACTORIAL HepG2 Assay for Estrogen Response Element (ERE) (AID 2282940); details: HepG2 ERE cis-reporter, Attagene RNA transcript; actives raise or lower the signal
# In short: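 Cells used were human hepatoma HepG2, transfected with multiple reporter transcription units under cis-regulatory promoters. Reporter mRNA, read 24 h post-dosing via fluorescent RT-PCR products on capillary electrophoresis, was fitted bidirectionally relative to DMSO.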
# [16] = ATG_Ets_CIS: Attagene CIS-FACTORIAL HepG2 Assay for human Erythroblast Transformation Specific (ETS) (AID 2282941); details: HepG2 ETS cis-reporter transcription, actives raise or lower the signal
# In short: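 HepG2 cells transfected with multiple cis-regulated reporter units measuring endogenous ETS-driven transcription, 24 h after dosing. Reporter mRNA quantified by RT-PCR with capillary electrophoresis; bidirectional fit relative to DMSO.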
# [17] = molecular target: Hepatocyte nuclear factor 3-beta (Homo sapiens) (UniProt Q9Y261); test: ATG_FoxA2_CIS: Attagene CIS-FACTORIAL HepG2 Assay for human Forkhead box A2 (FOXA2) (AID 2282942); details: HepG2 cis-reporter transcription factor activity, 24 h; actives raise or lower the signal
# Chain of Hepatocyte nuclear factor 3-beta (Homo sapiens) (Q9Y261 whole entry, looked up, the tested form may be a part): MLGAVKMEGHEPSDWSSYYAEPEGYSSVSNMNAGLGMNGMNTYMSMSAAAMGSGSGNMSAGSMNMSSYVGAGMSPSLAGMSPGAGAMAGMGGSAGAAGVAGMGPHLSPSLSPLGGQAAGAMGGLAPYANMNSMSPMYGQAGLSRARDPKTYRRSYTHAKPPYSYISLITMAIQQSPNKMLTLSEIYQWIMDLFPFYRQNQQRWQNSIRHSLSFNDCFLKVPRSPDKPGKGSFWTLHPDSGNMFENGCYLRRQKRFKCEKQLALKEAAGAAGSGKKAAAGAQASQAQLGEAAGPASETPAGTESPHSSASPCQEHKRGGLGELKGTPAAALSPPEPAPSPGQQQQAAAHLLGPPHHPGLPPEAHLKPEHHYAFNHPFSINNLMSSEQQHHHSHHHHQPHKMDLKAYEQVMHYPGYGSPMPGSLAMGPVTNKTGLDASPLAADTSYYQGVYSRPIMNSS
# In short: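 Fluorescence signal of reporter cDNA fragments, separated by capillary electrophoresis, reflects endogenous transcription factor activity in transfected HepG2 after 24 h. Both increases and decreases fitted against DMSO.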
# [18] = ATG_FoxO_CIS: Attagene CIS-FACTORIAL HepG2 Assay for human Forkhead box O (FoxO) (AID 2282943); details: HepG2 Attagene cis-reporter, FoxO element, mRNA; actives raise or lower the signal
# In short: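 Transfected HepG2 reporter cells exposed to test chemical for 24 h; reporter RNA measured by reverse transcription, PCR and fluorescent capillary electrophoresis; curves fitted for increases and decreases against DMSO.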
# [19] = ATG_GATA_CIS: Attagene CIS-FACTORIAL HepG2 Assay for human GATA Binding Protein (AID 2282944); details: HepG2 GATA cis-element reporter, Attagene multiplex mRNA; actives raise or lower the signal
# In short: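 Endogenous transcription factor activity was captured through cis-promoter-driven reporters in transfected HepG2 cells. After 24 h exposure, reporter transcripts were quantified by RT-PCR with fluorescent capillary electrophoresis, and responses fitted both directions against DMSO.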
smiles,measurement,setting,value
CC1COC(Cn2cncn2)(c2ccc(Oc3ccc(Cl)cc3)cc2Cl)O1 (stereo not drawn),AC50,[1],1.6 µM (active)
same,AC50,[2],0.829 µM (active)
same,outcome,[3],inactive
same,outcome,[4],inactive
same,outcome,[5],inactive
same,AC50,[6],4.29 µM (active)
same,outcome,[7],inactive
same,AC50,[8],1.71 µM (active)
same,outcome,[9],inactive
same,outcome,[10],inactive
same,outcome,[11],inactive
same,outcome,[12],inactive
same,outcome,[13],inactive
same,outcome,[14],inactive
same,AC50,[15],0.245 µM (active)
same,outcome,[16],inactive
same,outcome,[17],inactive
same,outcome,[18],inactive
same,outcome,[19],inactive
CC1=C(C(=O)Nc2ccccc2)SCCO1,outcome,[1],inactive
same,outcome,[3],inactive
same,outcome,[4],inactive
same,outcome,[5],inactive
same,outcome,[6],inactive
same,outcome,[7],inactive
same,outcome,[8],inactive
same,outcome,[9],inactive
same,outcome,[10],inactive
same,outcome,[11],inactive
same,outcome,[12],inactive
same,outcome,[13],inactive
same,outcome,[14],inactive
same,outcome,[15],inactive
same,outcome,[16],inactive
same,outcome,[17],inactive
same,outcome,[18],inactive
same,outcome,[19],inactive
COC(=O)c1ccccc1C(=O)OC,outcome,[1],inactive
same,outcome,[3],inactive
same,outcome,[4],inactive
same,outcome,[5],inactive
same,outcome,[6],inactive
same,outcome,[7],inactive
same,outcome,[8],inactive
same,outcome,[9],inactive
same,outcome,[10],inactive
same,outcome,[11],inactive
same,outcome,[12],inactive
same,outcome,[13],inactive
same,outcome,[14],inactive
same,outcome,[15],inactive
same,outcome,[16],inactive
same,outcome,[17],inactive
same,outcome,[18],inactive
same,outcome,[19],inactive
Cc1ccc(-c2c(Cl)nc(C#N)n2S(=O)(=O)N(C)C)cc1,AC50,[1],7.83 µM (active)
same,outcome,[3],inactive
same,outcome,[4],inactive
same,outcome,[5],inactive
same,AC50,[6],9.12 µM (active)
same,outcome,[7],inactive
same,AC50,[8],10.3 µM (active)
same,AC50,[9],11.9 µM (active)
same,outcome,[10],inactive
same,outcome,[11],inactive
same,outcome,[12],inactive
same,outcome,[13],inactive
same,outcome,[14],inactive
same,outcome,[15],inactive
same,outcome,[16],inactive
same,outcome,[17],inactive
same,outcome,[18],inactive
same,outcome,[19],inactive

# — PubChem BioAssay (EPA / NIEHS)
